PubChem BioAssay (NCI)
About 83,000 compounds went through this panel and 20% of them were active in at least one assay; those are over-represented in the sample as a whole.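 Testing used 96-well plates and a 48-hour single-concentration exposure. Example: -40 means 40% of the starting cells died.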 Active and inactive are the calls of the source. The calls were made as follows: active = growth percent below 10; inactive = the rest.

What was measured:
Assay in all cases: NCI-60 one-dose screen, 48 h (100 = growth as untreated, 0 = no growth, -100 = all killed)
Details in all cases: 10 µM unless noted
NCI-H23 lung = tested on: NCI-H23 lung
HOP-62 NSCLC = tested on: HOP-62 NSCLC
NCI-H460 lung = tested on: NCI-H460 lung
HOP-92 NSCLC = tested on: HOP-92 NSCLC
NCI-H522 lung = tested on: NCI-H522 lung
A549/ATCC NSCLC = tested on: A549/ATCC NSCLC
786-0 renal = tested on: 786-0 renal
COLO 205 colon = tested on: COLO 205 colon
DU-145 prostate = tested on: DU-145 prostate
K-562 leukemia = tested on: K-562 leukemia
MALME-3M melanoma = tested on: MALME-3M melanoma
MDA-MB-231 breast = tested on: MDA-MB-231 breast
RXF 393 renal = tested on: RXF 393 renal
SF-268 CNS = tested on: SF-268 CNS
SF-295 CNS = tested on: SF-295 CNS
SF-539 CNS = tested on: SF-539 CNS
UACC-257 melanoma = tested on: UACC-257 melanoma
M14 melanoma = tested on: M14 melanoma
HCT-15 colon = tested on: HCT-15 colon

Measured: growth

COc1cc2nc(-c3cccc4cccnc34)nc(NC3CCN(Cc4ccccc4)CC3)c2cc1OC
active: NCI-H23 lung -72.2% | HOP-62 NSCLC -73.9% | NCI-H460 lung -73.6% | HOP-92 NSCLC -73.2% | NCI-H522 lung -52.1% | A549/ATCC NSCLC -72.7% | 786-0 renal -71.4% | COLO 205 colon -75.5% | DU-145 prostate -93.6% | K-562 leukemia -49.4% | MALME-3M melanoma -76.6% | MDA-MB-231 breast -89.5% | RXF 393 renal -79.8% | SF-268 CNS -68.8% | SF-295 CNS -87.2% | SF-539 CNS -86.6% | UACC-257 melanoma -62.4% | M14 melanoma -80% | HCT-15 colon -80.9%

O=C(CN1C=NC2C(N3CCOCC3)=NC=NC21)c1ccc(Br)cc1 (centres undefined)
inactive: NCI-H23 lung 99.2% | HOP-62 NSCLC 103% | NCI-H460 lung 99.9% | HOP-92 NSCLC 106% | NCI-H522 lung 87.2% | A549/ATCC NSCLC 103% | 786-0 renal 103% | COLO 205 colon 112% | DU-145 prostate 107% | K-562 leukemia 106% | MALME-3M melanoma 104% | MDA-MB-231 breast 105% | RXF 393 renal 103% | SF-268 CNS 98.9% | SF-295 CNS 97.9% | SF-539 CNS 100% | UACC-257 melanoma 105% | M14 melanoma 107% | HCT-15 colon 101%

FC(F)(F)c1cccc(Nc2nc(-c3ccccc3)nc3ncccc23)c1
inactive: NCI-H23 lung 89.9% | HOP-62 NSCLC 84.5% | NCI-H460 lung 20.9% | NCI-H522 lung 72.8% | A549/ATCC NSCLC 82.3% | 786-0 renal 68% | DU-145 prostate 75.1% | MDA-MB-231 breast 44% | SF-268 CNS 13.3% | HCT-15 colon 17.6%
active: HOP-92 NSCLC -67.3% | COLO 205 colon -75% | K-562 leukemia -47.1% | MALME-3M melanoma -83.1% | RXF 393 renal -13.6% | SF-539 CNS 3.25% | UACC-257 melanoma -52.7% | M14 melanoma -86.6%

COc1cc(C2C(C#N)=C(N)OC3=C2C(=O)c2ccccc2C3=O)cc(OC)c1OC (centres undefined)
inactive: NCI-H23 lung 31.4% | HOP-92 NSCLC 80.6% | A549/ATCC NSCLC 41% | 786-0 renal 35.6% | COLO 205 colon 89% | DU-145 prostate 25.1% | MALME-3M melanoma 47.8% | MDA-MB-231 breast 36.4% | SF-268 CNS 39.5% | SF-295 CNS 23.2% | UACC-257 melanoma 50.5% | M14 melanoma 12.3% | HCT-15 colon 20.1%
active: HOP-62 NSCLC 7.45% | NCI-H460 lung 9.57% | NCI-H522 lung -18.6% | SF-539 CNS -19.6%

COc1cc(-c2c3c(cn2S(=O)(=O)c2ccccc2)-c2nc(N)sc2CC3)cc(OC)c1OC
inactive: NCI-H23 lung 44% | HOP-62 NSCLC 53.5% | HOP-92 NSCLC 60.2% | NCI-H522 lung 19.9% | A549/ATCC NSCLC 30.7% | 786-0 renal 43.4% | MALME-3M melanoma 42.4% | MDA-MB-231 breast 19.3% | SF-268 CNS 40.7% | SF-295 CNS 11.2% | UACC-257 melanoma 74% | M14 melanoma 34.4% | HCT-15 colon 27.5%
active: NCI-H460 lung 6.37% | COLO 205 colon -1.14% | DU-145 prostate 0.0609% | K-562 leukemia 8.08% | RXF 393 renal 2.6% | SF-539 CNS -31.8%

Cc1c(-c2csc(-n3nc(C(F)(F)F)cc3C(F)(F)F)n2)no[n+]1[O-]
inactive: NCI-H23 lung 98.4% | HOP-62 NSCLC 100% | HOP-92 NSCLC 96.3% | NCI-H522 lung 87.4% | A549/ATCC NSCLC 95.3% | 786-0 renal 97.5% | COLO 205 colon 112% | DU-145 prostate 105% | K-562 leukemia 93.1% | MALME-3M melanoma 96.8% | MDA-MB-231 breast 96.5% | RXF 393 renal 101% | SF-268 CNS 96.1% | SF-295 CNS 93.9% | SF-539 CNS 99.1% | UACC-257 melanoma 98.5% | M14 melanoma 90.2% | HCT-15 colon 95.4%

CCN1CCN(C(=S)SCC(=O)Nc2nc3ccc(C)cc3s2)CC1
inactive: NCI-H23 lung 99.2% | HOP-62 NSCLC 99.7% | NCI-H460 lung 113% | HOP-92 NSCLC 92.5% | NCI-H522 lung 29.1% | A549/ATCC NSCLC 103% | 786-0 renal 118% | COLO 205 colon 103% | DU-145 prostate 113% | K-562 leukemia 104% | MALME-3M melanoma 105% | MDA-MB-231 breast 104% | RXF 393 renal 108% | SF-268 CNS 107% | SF-295 CNS 106% | SF-539 CNS 117% | UACC-257 melanoma 116% | M14 melanoma 124% | HCT-15 colon 103%

CC(=O)O[C@@H]1/C=C/C(=O)N[C@@H](C)CCC/C=C/[C@@H]2CCC[C@H]21
inactive: NCI-H23 lung 98.2% | HOP-62 NSCLC 99% | NCI-H460 lung 107% | HOP-92 NSCLC 92.9% | NCI-H522 lung 37.9% | A549/ATCC NSCLC 108% | 786-0 renal 101% | COLO 205 colon 114% | DU-145 prostate 112% | K-562 leukemia 102% | MALME-3M melanoma 117% | MDA-MB-231 breast 122% | SF-268 CNS 104% | SF-295 CNS 98.6% | SF-539 CNS 94% | UACC-257 melanoma 101% | M14 melanoma 103% | HCT-15 colon 114%

O=C(Nc1ccc(-c2nc3ccc(NC(=O)c4ccc(Cl)cc4)cc3[nH]2)cc1)c1ccc(Cl)cc1
inactive: NCI-H23 lung 56% | HOP-62 NSCLC 29.2% | HOP-92 NSCLC 41.2% | DU-145 prostate 44.1% | SF-268 CNS 43.7% | HCT-15 colon 32.1%
active: NCI-H522 lung -65.6% | A549/ATCC NSCLC 4.64% | 786-0 renal -22.8% | COLO 205 colon -74.3% | K-562 leukemia -1.36% | MDA-MB-231 breast -0.679% | RXF 393 renal -49% | SF-295 CNS -68% | SF-539 CNS -68.2% | UACC-257 melanoma -15.8% | M14 melanoma 2.14%

COc1ccc(-c2nc(N3CCN(C(=O)C4CCCCC4)CC3)c3c4c(sc3n2)CCCC4)cc1
active: HOP-62 NSCLC -84.5% | NCI-H460 lung -32.8% | NCI-H522 lung -23.9% | A549/ATCC NSCLC -36.3% | 786-0 renal -78.4% | COLO 205 colon -38.5% | DU-145 prostate -21.9% | K-562 leukemia 0.112% | MALME-3M melanoma -56.2% | RXF 393 renal -59.3% | SF-295 CNS -82% | SF-539 CNS -1.73%
inactive: NCI-H23 lung 44% | HOP-92 NSCLC 44.8% | MDA-MB-231 breast 36.9% | SF-268 CNS 20.3% | UACC-257 melanoma 63.5% | M14 melanoma 29.9% | HCT-15 colon 49.2%

Cc1c(C(=O)OCCO)cc(-c2ccc(Cl)cc2)n1-c1ccc(Cl)cc1Cl
inactive: NCI-H23 lung 77.6% | HOP-62 NSCLC 89.2% | NCI-H460 lung 37.7% | HOP-92 NSCLC 91.1% | NCI-H522 lung 54.7% | A549/ATCC NSCLC 47.6% | 786-0 renal 94.1% | COLO 205 colon 108% | DU-145 prostate 62.9% | K-562 leukemia 33% | MALME-3M melanoma 76.2% | MDA-MB-231 breast 74.2% | RXF 393 renal 62.8% | SF-268 CNS 70.4% | SF-295 CNS 75.3% | SF-539 CNS 77.5% | UACC-257 melanoma 82% | M14 melanoma 55.6% | HCT-15 colon 53.6%

CCCCCCC(O)(c1ccc(F)cc1)C(CN1CCOCC1)c1ccccc1 (centres undefined)
inactive: NCI-H23 lung 25.4% | HOP-62 NSCLC 56.9% | NCI-H460 lung 16.1% | NCI-H522 lung 26.9% | A549/ATCC NSCLC 23.9% | 786-0 renal 44.9% | DU-145 prostate 51.7% | K-562 leukemia 12.9% | MALME-3M melanoma 24.5% | MDA-MB-231 breast 26.2% | RXF 393 renal 20.6% | SF-268 CNS 47.4% | SF-539 CNS 79.1% | UACC-257 melanoma 57.2% | M14 melanoma 35.5% | HCT-15 colon 28.1%
active: HOP-92 NSCLC -16.1% | COLO 205 colon -21.7% | SF-295 CNS -21.5%

Cc1ccc(C)c(-c2csc(Nc3ccc(C)c(C)c3)n2)c1
active: COLO 205 colon -54.6% | K-562 leukemia -36.5% | MALME-3M melanoma -86.3% | SF-295 CNS -79.5% | UACC-257 melanoma -58.6% | M14 melanoma -81.3%
inactive: NCI-H23 lung 57% | HOP-62 NSCLC 62.3% | NCI-H460 lung 38.5% | HOP-92 NSCLC 27.1% | NCI-H522 lung 65.3% | A549/ATCC NSCLC 43.6% | 786-0 renal 65.9% | MDA-MB-231 breast 39.5% | RXF 393 renal 21.8% | SF-268 CNS 75.5% | SF-539 CNS 25.1% | HCT-15 colon 12.4%
